# From PubChem BioAssay (Tox21)
# “And” between values parts separate entries of the source, which are not always exact repeats. Identical values can stand only once. Records with an inconclusive call do not appear. A call without a number means that no potency is given here. Some structures have more than one record in an assay (separate samples or runs), and their calls can disagree. The source made the active and inactive calls. Unless noted, calls come from the whole dose curve; as a rule, active = well fitted curve in the direction sought with a large enough effect in the repeat runs; inconclusive = weak or mixed curves; inactive = no such curve, though single readings can be large; an effect the other way counts as inactive or inconclusive.
# Experiments:
# [1] = qHTS assay to test for compound auto fluorescence at 535 nm (green) in HEK293 cells (AID 720680)
# [2] = qHTS assay to test for compound auto fluorescence at 460 nm (blue) in HEK293 cell free culture (AID 720681)
# Outline: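 Blue fluorescence (Ex 405/Em 460 nm, triamterene-equivalent) was read immediately after pin transfer of compound or DMSO into medium (DMEM, 10% FBS) without cells.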
# [3] = qHTS assay to test for compound auto fluorescence at 535 nm (green) in HEK293 cell free culture (AID 720682)
# Outline: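 Each library compound, or DMSO control, is added by pintool to medium alone, comprising DMEM and 10% FBS. Emission at 535 nm following 485 nm excitation is quantified against fluorescein.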
# [4] = qHTS assay to test for compound auto fluorescence at 590 nm (red) in HEK293 cell free culture (AID 720683)
# Outline: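 Red-channel autofluorescence of compounds in culture medium (DMEM, 10% FBS), no cells, measured at 540/590 nm. Rose Bengal sodium is the reference fluorophore for equivalence.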
# [5] = qHTS assay to test for compound auto fluorescence at 590 nm (red) in HepG2 cell free culture (AID 720684)
# Outline: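 Plate contents were MEM with 10% FBS plus test compound or DMSO, no cells. Fluorescence was recorded with 540 nm excitation and 590 nm emission.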
# [6] = qHTS assay to test for compound auto fluorescence at 460 nm (blue) in HepG2 cell free culture (AID 720685)
# Outline: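 Compound (23 nL) or DMSO pinned into cell-free MEM with 10% FBS; blue fluorescence read at 405/460 nm excitation/emission, expressed as auto-fluorescence equivalency to triamterene.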
# [7] = qHTS assay to test for compound auto fluorescence at 535 nm (green) in HepG2 cell free culture (AID 720686)
# [8] = qHTS assay to test for compound auto fluorescence at 460 nm (blue) in HepG2 cells (AID 720687)
# Outline: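 Blue-channel autofluorescence (Ex/Em 405/460 nm, triamterene-equivalent) was measured after 1 hr compound exposure at 37 C, 5% CO2. Cells were HepG2, plated overnight at 37 C in MEM plus 10% FBS.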
# [9] = qHTS assay to identify small molecule antagonists of the glucocorticoid receptor (GR) signaling pathway - cell viability counter screen (AID 720693); note: nearly all actives have a fitted effect of over 55% in size; note: potency is the fitted concentration of half-maximal effect
# [10] = qHTS assay for identifying genotoxic compounds that show differential cytotoxicity against isogenic chicken DT40 cell lines with known DNA damage response pathways - Rev3 mutant cell line (AID 743014); note: nearly all actives have a fitted effect of over 55% in size; note: potency is the fitted concentration of half-maximal effect
# [11] = qHTS assay for identifying genotoxic compounds that show differential cytotoxicity against isogenic chicken DT40 cell lines with known DNA damage response pathways - Rad54/Ku70 mutant cell line (AID 743015); note: nearly all actives have a fitted effect of over 60% in size; note: potency is the fitted concentration of half-maximal effect
# [12] = qHTS assay to identify small molecule antagonists of the androgen receptor (AR) signaling pathway - cell viability counter screen (AID 743033; note: nearly all actives have a fitted effect of over 45% in size; note: potency is the fitted concentration of half-maximal effect)
# [13] = qHTS assay to identify small molecule antagonists of the thyroid receptor (TR) signaling pathway - cell viability counter screen (AID 743064); note: nearly all actives have a fitted effect of over 50% in size; note: potency is the fitted concentration of half-maximal effect
# Outline: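 CellTiter-Fluor readout, 30 min at 37 °C/5% CO2, following 23.5 h incubation of GH3.TRE-Luc cells with test compound and 1 nM T3 (final).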
# [14] = qHTS assay to identify small molecule antagonists of the androgen receptor (AR) signaling pathway using the MDA cell line - cell viability counter screen (AID 743041; note: nearly all actives have a fitted effect of over 45% in size; note: potency is the fitted concentration of half-maximal effect)
# Outline: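 R1881-driven MDA-kb2 AR-luc cells, 3,000/well, were dosed with library compounds for 16 h; cell health came from CellTiter-Fluor fluorescence in the reporter wells.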
# [15] = target: Glucocorticoid receptor (Homo sapiens) (UniProt P04150); test: qHTS assay to identify small molecule agonists of the glucocorticoid receptor (GR) signaling pathway (AID 720691; active = well fitted activation curve with a large enough effect in the signal ratio in the repeat runs, not every such curve was filed as active; the % refers to the signal ratio); details: GR-bla HeLa, beta-lactamase reporter ratio, 18 h; activation: at 62.4 µM (top of the series)
# Glucocorticoid receptor (Homo sapiens), sequence (P04150 whole entry, looked up): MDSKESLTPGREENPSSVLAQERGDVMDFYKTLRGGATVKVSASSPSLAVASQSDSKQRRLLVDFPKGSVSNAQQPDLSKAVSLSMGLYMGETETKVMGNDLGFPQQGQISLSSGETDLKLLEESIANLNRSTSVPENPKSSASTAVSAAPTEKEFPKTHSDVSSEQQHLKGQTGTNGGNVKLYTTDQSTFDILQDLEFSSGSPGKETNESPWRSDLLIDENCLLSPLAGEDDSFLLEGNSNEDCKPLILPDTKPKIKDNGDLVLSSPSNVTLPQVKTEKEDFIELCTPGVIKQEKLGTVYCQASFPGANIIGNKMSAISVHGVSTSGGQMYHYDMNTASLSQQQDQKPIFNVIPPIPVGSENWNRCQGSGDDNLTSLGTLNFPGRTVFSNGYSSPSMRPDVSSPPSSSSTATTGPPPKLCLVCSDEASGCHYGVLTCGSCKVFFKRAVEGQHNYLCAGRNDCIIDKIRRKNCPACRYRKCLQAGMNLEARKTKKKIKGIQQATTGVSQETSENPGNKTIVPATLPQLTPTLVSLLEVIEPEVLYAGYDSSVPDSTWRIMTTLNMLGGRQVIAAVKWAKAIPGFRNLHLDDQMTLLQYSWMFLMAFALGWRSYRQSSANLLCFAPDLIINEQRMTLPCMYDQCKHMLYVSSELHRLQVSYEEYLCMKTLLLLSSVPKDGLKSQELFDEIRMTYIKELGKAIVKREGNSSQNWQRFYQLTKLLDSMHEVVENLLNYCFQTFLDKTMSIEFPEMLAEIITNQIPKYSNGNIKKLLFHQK
# Outline: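 GR-bla HeLa cells carrying a GRE-driven beta-lactamase reporter, exposed to compounds for 18 h at 37 C. Reporter activation read as fluorescence after 2 h with LiveBLAzer B/G FRET substrate at room temperature.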
# [16] = qHTS assay for identifying genotoxic compounds that show differential cytotoxicity against isogenic chicken DT40 cell lines with known DNA damage response pathways - wild type cell line (AID 743012); note: nearly all actives have a fitted effect of over 60% in size; note: potency is the fitted concentration of half-maximal effect
# Outline: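 Wild-type DT40 cells (300/well) exposed to compounds for 40 hours at 37 C/5% CO2. Viability read by CellTiter-Glo luminescence after 30 min at room temperature.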
# [17] = target: Glucocorticoid receptor (Homo sapiens) (UniProt P04150); test: qHTS assay to identify small molecule antagonists of the glucocorticoid receptor (GR) signaling pathway (AID 720692; active = well fitted inhibition curve with a large enough effect in the signal ratio in the repeat runs, not every such curve was filed as active; the % refers to the signal ratio; note: potency is the fitted concentration of half-maximal effect)
# Outline: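 GR-bla HeLa cells carrying a GRE-driven beta-lactamase reporter received compound after 4 h plating, then dexamethasone (5 nM final). After 18 h at 37C, the FRET substrate was loaded for 2 h at room temperature and fluorescence read.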
# [18] = target: Androgen receptor (Homo sapiens) (UniProt P10275); test: qHTS assay to identify small molecule antagonists of the androgen receptor (AR) signaling pathway (AID 743035; active = well fitted inhibition curve with a large enough effect in the signal ratio in the repeat runs, not every such curve was filed as active; the % refers to the signal ratio; note: potency is the fitted concentration of half-maximal effect)
# Androgen receptor (Homo sapiens), sequence (P10275 whole entry, looked up): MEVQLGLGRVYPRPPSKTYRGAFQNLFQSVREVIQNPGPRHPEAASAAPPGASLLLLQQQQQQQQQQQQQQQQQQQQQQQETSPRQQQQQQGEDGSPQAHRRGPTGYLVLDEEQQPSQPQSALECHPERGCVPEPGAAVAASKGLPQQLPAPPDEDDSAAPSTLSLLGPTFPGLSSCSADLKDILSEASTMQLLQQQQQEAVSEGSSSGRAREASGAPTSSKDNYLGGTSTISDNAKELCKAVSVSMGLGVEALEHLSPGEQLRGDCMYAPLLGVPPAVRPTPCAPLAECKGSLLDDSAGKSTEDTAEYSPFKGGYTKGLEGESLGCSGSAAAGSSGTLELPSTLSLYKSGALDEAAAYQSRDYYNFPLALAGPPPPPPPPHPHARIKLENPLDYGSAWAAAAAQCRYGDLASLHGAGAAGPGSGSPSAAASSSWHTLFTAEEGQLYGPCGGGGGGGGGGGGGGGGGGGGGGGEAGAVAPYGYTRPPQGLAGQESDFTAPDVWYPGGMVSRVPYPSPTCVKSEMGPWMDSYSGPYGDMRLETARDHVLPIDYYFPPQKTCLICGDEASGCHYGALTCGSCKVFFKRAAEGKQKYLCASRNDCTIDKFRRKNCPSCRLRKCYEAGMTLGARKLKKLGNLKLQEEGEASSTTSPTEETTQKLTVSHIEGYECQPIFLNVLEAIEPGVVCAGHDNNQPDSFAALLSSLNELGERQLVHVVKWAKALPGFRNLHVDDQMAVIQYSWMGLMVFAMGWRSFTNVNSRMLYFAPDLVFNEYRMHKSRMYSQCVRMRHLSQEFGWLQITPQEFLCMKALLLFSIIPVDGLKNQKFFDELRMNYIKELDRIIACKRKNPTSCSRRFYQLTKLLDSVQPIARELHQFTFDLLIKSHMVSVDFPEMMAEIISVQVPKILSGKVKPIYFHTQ
# Outline: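 HEK293 cells stably carrying UAS-beta-lactamase reporter, 2,000/well, given compounds plus R1881 agonist and incubated 16 h at 37C. LiveBLAzer B/G FRET substrate then added for 2 h at room temperature before fluorescence reading.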
# [19] = target: Androgen receptor (Homo sapiens) (UniProt P10275); test: qHTS assay to identify small molecule agonists of the androgen receptor (AR) signaling pathway using the MDA cell line (AID 743040; note: nearly all actives have a fitted effect of over 20% in size)
# Outline: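 After a 5 h incubation at 37C and 0% CO2, MDA-kb2 reporter cells were dosed with compounds in DMSO and kept 16 h under the same conditions. Luciferase activity was then read as luminescence with ONE-Glo.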
# [20] = target: Androgen receptor (Homo sapiens) (UniProt P10275); test: qHTS assay to identify small molecule antagonists of the androgen receptor (AR) signaling pathway using the MDA cell line (AID 743042; note: nearly all actives have a fitted effect of over 55% in size; note: potency is the fitted concentration of half-maximal effect)
# Outline: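 Antagonist mode: compounds plus R1881 agonist added to MDA-kb2 AR-luc cells, incubated 16 h at 37C. Luciferase reporter luminescence quantified, with multiplexed CellTiter-Fluor readout for cell viability.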
SMILES,outcome [1],Potency [2],outcome [3],outcome [4],outcome [5],Potency [6],Potency [7],Potency [8],Potency [9],Potency [10],Potency [11],Potency [12],Potency [13],Potency [14],Potency [15],Potency [16],Potency [17],Potency [18],outcome [19],Potency [20]
COP(=O)(OC)Oc1ccc([N+](=O)[O-])cc1,inactive,inactive,inactive,inactive,inactive,inactive,inactive,inactive,inactive,61.1 µM (active),inactive,inactive,inactive,–,–,–,–,–,–,–
CC(=O)O.CC(=O)O.CC(=O)O.CC(=O)O.CC(=O)O.CC(=O)O.CC(=O)O.O.O.[Cr].[Cr].[Cr],inactive,inactive,inactive,inactive,inactive,inactive,inactive,inactive,inactive,inactive,inactive,inactive,inactive,inactive,–,–,–,–,–,–
COP(=S)(NC(C)C)Oc1ccc(C)cc1[N+](=O)[O-] (configuration not stated),inactive,inactive,inactive,inactive,–,inactive,inactive,inactive,inactive,–,61.1 µM (active),inactive,–,–,inactive,54.5 µM (active),–,–,–,–
Clc1cc(Cl)c(-c2cc(Cl)c(Cl)cc2Cl)cc1Cl,inactive,inactive,inactive,inactive,–,inactive,inactive,inactive,inactive,inactive,inactive,inactive,–,inactive,inactive,inactive,inactive,–,–,–
CO/N=C(\C(=O)OC)c1ccccc1CO/N=C(\C)c1cccc(C(F)(F)F)c1,inactive,inactive,inactive,inactive,inactive,inactive,inactive,inactive,–,0.273 µM (active),0.273 µM (active),–,34.4 µM (active),5.45 µM (active),–,0.344 µM (active),–,–,–,–
O=C1C2(Cl)C3(Cl)C4(Cl)C(Cl)(Cl)C5(Cl)C3(Cl)C1(Cl)C5(Cl)C24Cl (configuration not stated),inactive,inactive,inactive,inactive,inactive,inactive,inactive,inactive,24.1 µM (active),13.5 µM (active) and 32.9 µM (active),19 µM (active) and 26.1 µM (active),38.3 µM (active) and 46.9 µM (active),9.53 µM (active) and 13.1 µM (active),–,–,–,–,23.5 µM (active),inactive,60.1 µM (active)
c1ccc(N=NNc2ccccc2)cc1,inactive,inactive,inactive,inactive,inactive,inactive,inactive,inactive,inactive,–,63.3 µM (active),inactive,–,–,–,–,–,–,–,–
CC(=O)[O][Sn]([c]1ccccc1)([c]1ccccc1)[c]1ccccc1,inactive,inactive,inactive,inactive,inactive,inactive,inactive,inactive,0.871 µM (active),0.172 µM (active),–,245 nM (active),0.172 µM (active),5.45 µM (active),–,–,–,–,–,–
Cc1nn(-c2cc(NS(C)(=O)=O)c(Cl)cc2Cl)c(=O)n1C(F)F,inactive,inactive,inactive,inactive,inactive,inactive,inactive,inactive,inactive,inactive,inactive,inactive,inactive,inactive,–,–,–,–,inactive,inactive
Clc1ccc(C2(Cn3cncn3)OCCO2)c(Cl)c1,inactive,inactive,inactive,inactive,–,inactive,inactive,inactive,inactive,30.6 µM (active),inactive and 61.1 µM (active),inactive,inactive,inactive,inactive,61.1 µM (active),inactive,–,–,–
CSC1=N[C@@](C)(c2ccccc2)C(=O)N1Nc1ccccc1,inactive,inactive,inactive,inactive,–,inactive,inactive,inactive,inactive,1.72 µM (active),1.54 µM (active),–,–,48.6 µM (active),inactive,–,–,–,–,–
CCCCCCCCCCCCCCn1cc[n+](C)c1,inactive,inactive,inactive,inactive,inactive,inactive,inactive,inactive,–,109 nM (active) and 152 nM (active) and inactive,122 nM (active) and 135 nM (active) and inactive,6.93 µM (active) and 24.3 µM (active) and inactive,2.74 µM (active) and 15.2 µM (active),–,–,217 nM (active) and 241 nM (active) and inactive,–,–,–,–
CCC[CH2][Sn]([CH2]CCC)([O]C(C)=O)[O]C(C)=O,inactive,inactive,inactive,inactive,–,inactive,inactive,inactive,inactive,30.9 µM (active),30.9 µM (active),–,19.5 µM (active),inactive,–,–,0.35 µM (active),–,–,–
C#CC1(O)CCCCC1,inactive,inactive,inactive,inactive,inactive,inactive,inactive,inactive,inactive,inactive,inactive,inactive,inactive,inactive,–,–,–,–,–,–
CCOC(=O)CCN(SN(C)C(=O)Oc1cccc2c1OC(C)(C)C2)C(C)C,inactive,inactive,inactive,inactive,–,inactive,inactive,inactive,inactive,24.3 µM (active),21.7 µM (active),inactive,inactive,inactive,inactive,17.2 µM (active),inactive,–,–,–
